Compounds with a hit are over-represented: about 3.4% of the library has one in this group of screens.
GPR151 ag = activators of human GPR151. Q8TDV0. PathHunter beta-arrestin GPR151 cells, luminescence. activation, % at 11.2 µM. hit rate 1% among 650,000; in the data active = activation above about 4.9%;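 note: 0% = median of compound wells and 100% = cells with positive control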
FBW7 activator = human FBW7 E3 ligase activation, primary screen; Q969H0; hit rate 0.13% among 650,000; AID 1259310; AlphaScreen FBW7–phospho-cyclin E peptide binding, activator screen; normalized activity (activation), % at 26.1 µM; in the data active = normalized activity above about 1.9%;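 note: purified mutant Fbw7 with reduced substrate affinity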
TEAD-YAP block = TEAD-YAP interaction inhibition; AID 1259422; HEK-TIYL cells, TEAD-Gal4/YAP UAS-luciferase luminescence; inhibition, % at 9.12 µM; hit rate 1.4% among 640,000; in the data active = inhibition above about 32%;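 note: 0% = median of test compound wells and 100% = reference inhibitor wells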
MITF primary = human MITF inhibition, primary screen | O75030 | AlphaScreen MITF homodimerization, bead proximity signal | inhibition, % at 2.6 µM | hit rate 0.91% among 650,000 | AID 1259374; in the data active = inhibition above about 50%;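 note: 0% = vehicle wells with protein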
Target sequence (O75030 whole entry, looked up): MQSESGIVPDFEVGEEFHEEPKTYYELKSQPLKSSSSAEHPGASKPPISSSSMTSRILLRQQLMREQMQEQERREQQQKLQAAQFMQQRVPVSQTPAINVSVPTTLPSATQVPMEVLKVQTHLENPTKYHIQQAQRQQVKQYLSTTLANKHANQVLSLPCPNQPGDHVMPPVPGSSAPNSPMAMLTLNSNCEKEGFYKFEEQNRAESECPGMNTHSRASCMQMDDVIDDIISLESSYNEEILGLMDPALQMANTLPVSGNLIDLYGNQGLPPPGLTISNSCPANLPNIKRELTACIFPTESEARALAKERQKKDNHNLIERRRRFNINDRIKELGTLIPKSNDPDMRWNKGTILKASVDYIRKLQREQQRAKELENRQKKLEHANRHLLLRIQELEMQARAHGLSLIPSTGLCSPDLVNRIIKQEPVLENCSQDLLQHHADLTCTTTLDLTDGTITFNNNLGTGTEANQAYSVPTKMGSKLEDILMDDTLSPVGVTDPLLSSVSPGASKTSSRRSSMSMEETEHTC
* marks the source's active call; other numbers are inactive results.

SMILES	GPR151 ag	FBW7 activator	TEAD-YAP block	MITF primary
O=C(CCl)NC(C1CCCCC1=O)C(Cl)(Cl)Cl (stereo not drawn)	0	0	42*	-17
Cc1ccc2[nH]c3c(c2c1)CCCC3NC(N)=O (stereo not drawn)	0	0	-2	5
O=C(NC1CCN(Cc2ccccc2)CC1)c1ccc2nc(Nc3ccc(N4CCOCC4)cc3)sc2c1	-1	0	-6	-7
CCN1C(=O)C(=O)N(Cc2cc(=O)oc3cc(C)ccc23)C1=O	0	0	-18	8
c1cncc(Nc2nc3ncnc(Nc4ccc(N5CCOCC5)cc4)c3[nH]2)c1	-2	0	25	3
Oc1c(C(c2ccc(C(F)(F)F)cc2)N2CCCCC2)ccc2cccnc12 (stereo not drawn)	-1	0	83*	9
CCOCCOC(=O)C1=C(C)NC2=C(C(=O)CC(c3ccc(OC)cc3)C2)C1c1cccc([N+](=O)[O-])c1 (stereo not drawn)	1	0	13	5
O=C(N/N=C/c1cc([N+](=O)[O-])cc([N+](=O)[O-])c1O)c1ccncc1	0	0	7	11
CC(=O)N1/C(=C/c2ccc(N(C)C)cc2)C(=O)c2ccccc21	-1	0	46*	43
COc1ccccc1N=C1NN=C(c2ccccc2OC)CS1	-1	0	-13	0
CC(C)CNc1ncnc2ccc(Br)cc12	1	0	42*	-5
O=C(O)Cc1ccc(N2C(=O)/C(=C\c3ccco3)SC2=S)cc1	-2	-1	6	76*
O=C(Nc1cnc2cnc(-c3ccc(N4CCOCC4)cc3)cn12)C1CCOC1 (stereo not drawn)	-1	2.4*	-18	6
CC1COC(=O)C(NNc2ccc(Cl)c(Cl)c2)=N1 (stereo not drawn)	0	0	-6	26
CC(=O)N1C(=O)/C(=C2\SC(=S)N(c3ccccc3F)C2=O)c2ccccc21	0	0	0	-3
CC1CCc2nc(NC(=O)CSc3nc4ccccc4o3)sc2C1 (stereo not drawn)	2	0	67*	1
O=C(/C=C/c1ccccc1[N+](=O)[O-])N1CCCC1	1	0	-3	-1
Cc1nc2sccn2c1CN1CCCC(N(C)CCc2ccccc2)C1 (stereo not drawn)	1	0	43*	-1
CN(CC(=O)Nc1ccccc1Br)S(=O)(=O)c1cccs1	1	5.8*	-3	-2
c1cnc2ccc(Nc3nc(Nc4ccc5c(c4)OCO5)c4ncn(-c5ccsc5)c4n3)cc2c1	1	8.5*	45*	-10
C/C(=N\NC(=O)CSCc1cc(C)cc(C)c1)c1ccccc1O	0	0	-11	-22
COc1ccc(-c2nnc(NC(=O)C3COc4ccccc4O3)o2)c(OC)c1 (stereo not drawn)	-1	0	10	8
COc1ccccc1CNS(=O)(=O)c1ccc(Oc2ccc(S(=O)(=O)NCc3ccccc3OC)cc2)cc1	0	0	43*	0
Cc1ccc(-n2c(SCC(=O)NCc3ccco3)nc3n[nH]c(C)c3c2=N)cc1C	3	0	56*	0
CNC(=O)/C(C#N)=C/c1c(Oc2cc(C)ccc2C(C)C)nc2ccccn2c1=O	-6	0	34*	8
SMILES	GPR151 ag	FBW7 activator	TEAD-YAP block	MITF primary
CCOc1ccccc1C1CC(=O)Nc2cc(C)c(C)cc21 (stereo not drawn)	-1	0	41*	-7
O=C(Nc1nc2ccc(-c3cn[nH]c3)cc2s1)C1COc2ccc(F)cc2C1 (stereo not drawn)	-1	1	48*	14
COCCn1c(C)cc(C(=O)CSc2ccc(Cl)cc2)c1C	-3	0	88*	-9
COc1cccc(C(=O)Nc2ccc3c(c2)OCCO3)c1	-10	0	79*	13
O=C(Cn1ncc2ccccc21)NCc1cccc(Br)c1	-1	0	-42	-10
COc1cc(Nc2nccn3c(-c4cccc5ccccc45)cnc23)cc(OC)c1OC	3	-1	16	-19
O=C(NC(=S)Nc1ccc(S(=O)(=O)N2CCCCC2)cc1)c1ccccc1[N+](=O)[O-]	0	0	8	9
Cc1ccc(C(=O)Nc2cc3ccccc3oc2=O)cc1C	-2	0	62*	-3
COc1ccc(S(=O)(=O)N2Cc3ccccc3CC2C(=O)Nc2ccc(C)cc2)cc1 (stereo not drawn)	1	0	33*	-5
Cn1cccc1CN1CCN(C(=O)c2cccc(F)c2)CC1	3	0	10	27
COc1cccc(/C=N/NC(=O)c2cc(C(C)C)[nH]n2)c1O	0	0	49*	16
COc1ccc(C(C#N)N2CCCCCC2)cc1OC (stereo not drawn)	-1	2.0*	-1	14
Oc1ccccc1N1CCN(c2ncnc3sccc23)CC1	-2	0	56*	0
COc1cccc2c1OC(c1cccc(Cl)c1)N1N=C(c3ccc(C)o3)CC21 (stereo not drawn)	-1	0	41*	5
CC(=O)c1cccc(-c2cccc(C(=O)Nc3ccc(Oc4ccccc4)cc3)c2)c1	-1	0	-9	3
Cc1ccc(-n2c(-c3ccccc3)c[n+]3c2CCCCC3)cc1	-1	0	59*	13
COc1ccccc1NC1=C(Cl)C(=O)OC1OC(=O)c1ccc(C)cc1 (stereo not drawn)	0	0	-3	3
CNC(=O)CSc1nnc(COc2ccccc2OC)n1C	0	0	2	-8
c1ccc(-n2cnc3c(NC4CC4)nc(Nc4ccncc4)nc32)cc1	2	0	38*	10
Nc1ccccc1-c1nc2ccccc2c(=O)o1	-3	2.4*	-24	22
CC1(C)CC(=O)C2=C(C1)Nc1ccc3ncccc3c1C2c1cccc(Cl)c1Cl (stereo not drawn)	2	0	3	2
CCCCc1ccc(NC(=O)c2ccc(N(C)S(C)(=O)=O)cc2)cc1	0	0	35*	-10
CCOC(=O)N1CCc2c(sc(NC(=O)C(C)(C)C)c2C(N)=O)C1	1	0	1	-1
O=C1NC(=Nc2ccc(O)cc2)S/C1=C/c1ccccc1	-1	0	2	18
C(=N\Nc1ccc2ccccc2n1)/c1cccnc1	-6	0	75*	3
COc1cc(/C=N/NC(=O)c2ccccc2[N+](=O)[O-])cc(Cl)c1O	-1	0	7	4

Source: PubChem BioAssay
